# Screening results deposited in PubChem by several laboratories.
# GRK2 inh – compounds blocking aptamer binding on GRK2 – biochemical, human GRK2, bead flow cytometry, HTS, primary screen. Beta-adrenergic receptor kinase 1 (Homo sapiens), P25098. FAM-aptamer displacement from GRK2. inhibition of aptamer binding, % at 10 µM. 330,000 compounds, 0.59% hits;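 active means inhibition of aptamer binding above 40%, roughly 3 SD of noise, on plates passing a quality check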;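 further: median bead fluorescence of bound FAM aptamer so fluorescent compounds give negative values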
# PREPL inhibitor – PREPL enzyme inhibitors, primary screen, biochemical, fluorescence polarization. recombinant PREPL, fluorescence polarization activity-based probe. Prolyl endopeptidase-like (Homo sapiens), Q4J6C6. inhibition, % at 5.96 µM. 320,000 compounds, 0.68% hits. AID 2751, 2010; in the data active means inhibition above about 43%
# Target sequence (Q4J6C6 whole entry, looked up): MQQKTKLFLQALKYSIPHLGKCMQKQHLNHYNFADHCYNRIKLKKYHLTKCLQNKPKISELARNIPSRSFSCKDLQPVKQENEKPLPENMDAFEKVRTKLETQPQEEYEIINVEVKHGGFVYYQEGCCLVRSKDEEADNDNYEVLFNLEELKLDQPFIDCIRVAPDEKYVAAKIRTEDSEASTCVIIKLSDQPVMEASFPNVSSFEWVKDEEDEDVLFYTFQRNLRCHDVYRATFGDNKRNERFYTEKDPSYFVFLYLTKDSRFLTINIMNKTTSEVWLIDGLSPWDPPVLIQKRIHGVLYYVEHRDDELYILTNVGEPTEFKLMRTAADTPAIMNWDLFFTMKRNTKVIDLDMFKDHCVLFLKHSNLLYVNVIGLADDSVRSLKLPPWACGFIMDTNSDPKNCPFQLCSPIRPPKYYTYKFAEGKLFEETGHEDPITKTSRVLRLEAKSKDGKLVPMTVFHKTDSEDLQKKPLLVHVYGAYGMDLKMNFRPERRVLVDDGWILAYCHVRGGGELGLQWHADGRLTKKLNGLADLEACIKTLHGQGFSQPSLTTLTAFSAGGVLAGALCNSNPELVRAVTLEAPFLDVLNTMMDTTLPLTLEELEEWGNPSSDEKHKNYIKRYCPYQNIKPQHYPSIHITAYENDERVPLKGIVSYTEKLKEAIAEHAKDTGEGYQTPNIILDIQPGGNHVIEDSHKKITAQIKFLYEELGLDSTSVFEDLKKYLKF
# Pemphigus Ab inh – inhibitors of pemphigus antibody binding to DSG3, primary screen, biochemical, bead-based, flow cytometry, scFv-GFP; binding (percent of control), % at 10 µM; 310,000 compounds, 0.48% hits; DSG3-coupled beads, scFv-anti-DSG3-GFP binding; active compounds read low; Desmoglein-3 (Homo sapiens), P32926; AID 588358, 2011;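 active means binding more than 3 SD below its plate's average and above zero; inconclusive means below that plate limit but binding exactly zero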;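 further: hits lower antibody fragment binding to DSG3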
# VLA-4 inh – inhibition in human VLA-4 binding assay, primary screen, VLA-4 allosteric modulator project, MLPCN library, flow cytometry, VLA-4 expressing cells. Integrin alpha-4 (Homo sapiens), P13612. ligand binding flow cytometry. inhibition, % (about 7 µM as worked out from the volumes in the protocol). 330,000 compounds, 0.2% hits. AID 2557, 2010; in the data active means inhibition above about 50%
# GASC-1 inh – inhibitors of GASC-1 histone demethylase, primary screen, biochemical, fluorescence, DELFIA europium; inhibition, % at 2.35 µM; Lysine-specific demethylase 4C (Homo sapiens), Q9H3R0; 330,000 compounds, 0.069% hits; GST-JMJD2C(1-420) H3K9me3 demethylation; AID 2099, 2009;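 active means more than half of a compound's replicate wells show inhibition beyond 50%, single wells judged on their own value; inconclusive means some, but no more than half, of replicates pass 50% inhibition; inactive means no replicate passes 50% inhibition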;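 further: signal counts dimethyl H3K9 product captured on neutravidin plate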
# GRK2 inh confirm – GRK2 aptamer-displacing inhibitors, retest, confirmation, biochemical, cherry pick 1, bead flow cytometry | shares compounds with GRK2 inh | bead-bound GRK2, FAM-aptamer displacement | aptamer displacement, % at 10 µM | 2,000 compounds, 4% hits;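 active means aptamer displacement above 40%, near three times the noise of non-fluorescent compounds, on plates passing quality checks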;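 further: negative values mostly reflect intrinsic compound fluorescence rather than true enhancement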
# Aptamer quench 1 – fluorescent aptamer quenching in GRK2 counter-screen dose response | fluorescence change (kMESF span), kMESF (test concentration not listed) | Fluorescent RNA aptamer beads, flow cytometry; active compounds read high | 110 tested, under 10 active | shares compounds with GRK2 inh;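 active means compounds whose bead fluorescence drops by more than 37 kMESF across the dose range, marking them as dye quenchers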
# Aptamer quench SP – quenches fluorescent RNA aptamer, GRK2 hit artifact | shares compounds with GRK2 inh | Carboxyfluorescein RNA aptamer on beads, flow cytometry quenching; active compounds read low | fluorescence response (% of DMSO), % at 10 µM | 2,000 tested, under 10 active;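 active means compounds that quench the bead-bound fluorescent RNA probe, cutting fluorescence to under half of the solvent control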;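 further: counterscreen run without GRK2 so only probe quenching by compound is measured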
# GRK2 CP2 – GRK2 aptamer-displacing inhibitors, hit retest, confirmation, biochemical, cherry pick 2, bead flow cytometry; shares compounds with GRK2 inh; 360 tested, under 10 active; AID 504782, 2011; inhibition of aptamer binding, % at 10 µM; bead-bound GRK2, FAM-aptamer displacement;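 active means inhibition of aptamer binding above 40%, about triple the noise seen with nonglowing compounds, on plates passing quality control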;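 further: negative values mostly come from compounds that fluoresce themselves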
# FAM quench SP – counter-screen for GRK2 binding hits: quenchers of fluorescent RNA aptamer. shares compounds with GRK2 inh. carboxyfluorescein RNA aptamer beads, flow cytometry quenching; active compounds read low. 360 tested, under 10 active. fluorescence response vs DMSO, % at 10 µM;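 active means response vs DMSO under 50%, meaning signal dropped by over half, treated as fluorescence quencher; inconclusive means no clear call, values can overlap the other calls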;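 further: labelled aptamer on streptavidin beads without GRK2 as a quench counter-screen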
# A number is an active result; - = inactive; ? = inconclusive; . = no result shown. Rows were chosen to be rich in hits. Some 1.6% of all compounds tested hit in one or more screens of this group.
SMILES,GRK2 inh,PREPL inhibitor,Pemphigus Ab inh,VLA-4 inh,GASC-1 inh,GRK2 inh confirm,Aptamer quench SP,others
CCOc1cc(CNCCO)cc(Br)c1OCc1ccccc1Cl,-,-,-,-,-,.,.,
COc1ccccc1-n1cnnc1SCC(=O)N1CCN(C(=O)c2ccco2)CC1,45.0,-,-,-,-,-,-,
O=C(Cc1ccccc1)Nn1cnc2ccccc21,55,-,-,-,-,-,-,
O=C(CSc1nnc(SCc2ccc(Cl)cc2)s1)N1CCN(C(=O)c2ccco2)CC1,-,-,.,-,-,.,.,
CCN(C[C@H]1N[C@@](CC)(C(=O)OC)[C@H]2C(=O)N(Cc3ccccc3)C(=O)[C@@H]12)C(=O)c1ccccc1,-,-,-,-,.,.,.,
CCCOc1ccccc1N1C(=O)CC(N(O)c2ccccc2)C1=O (stereo not drawn),49,-,-,-,-,-,-,
CC(C)N1C(=O)c2ccccc2C1C(=O)NCCc1ccccc1 (stereo not drawn),-,-,-,-,-,-,-,
N#C/C(=C\c1cc(Cl)c(OCc2ccc(Cl)cc2)c(Cl)c1)C(N)=O,-,-,.,-,-,.,.,
COC(=O)c1sc2ncn(N)c(=O)c2c1C,42,-,.,-,-,-,-,
C/C(Cn1nnc2ccccc21)=N\OC(=O)c1ccccc1C,75,-,-,-,-,-,-,
CC(C)(C)c1ccc(C(=O)N2CCC(C(=O)NCCC3=CCCCC3)CC2)cc1,74,-,-,-,-,-,-,
COc1ccc(C)cc1NC(=O)c1ccc2c(c1)C(=O)N(Cc1ccncc1)C2=O,79,-,-,-,-,-,-,
CN(Cc1ccccc1)C(=O)COC(=O)CCC(=O)c1ccc(F)cc1,-,-,-,-,-,-,-,
Cc1ccc(/C=C2/C(=N)N3N=C(CC(=O)N4CCCC4)SC3=NC2=O)cc1,44,-,-,-,-,-,-,
CC(C)NC(=O)N1c2ccccc2Sc2ccccc21,-,-,-,-,-,.,.,
Nc1nc2c(nc(SCc3ccccc3Br)n2C2OC(CO)C(O)C2O)c(=O)[nH]1 (stereo not drawn),-,-,-,-,-,.,.,
COc1cc(CCC(=O)Nc2nccs2)cc(OC)c1OC,-,-,-,-,-,-,-,
Cc1ccc(NC(=O)c2noc3c2CCCCC3)cc1C,100,-,-,-,-,-,-,
O=C(Cn1c(NCCO)nc2ccccc21)NCCc1ccccc1,-,-,-,-,-,.,.,
CC(Oc1ccccc1)C(=O)Nc1nc(-c2ccccn2)cs1 (stereo not drawn),.,.,-,.,.,.,.,
COc1cc2c(cc1OC)C(O)C(O)(CO)C(C(=O)O)C2c1cc(OC)c(OC)c(OC)c1 (stereo not drawn),.,.,-,.,.,.,.,
O=S(=O)(O)c1cc(O)c2c(O)c(N=Nc3cc(Cl)ccc3O)c(S(=O)(=O)O)cc2c1,99,-,-,-,-,70,-,Aptamer quench 1=-
Cc1nn(CC(=O)NCc2ccc(OC(C)C)cc2)c(=O)c2cc(-c3ccccc3)nn12,-,-,-,-,-,.,.,
O=C(NC1CCCC1)C(c1ccsc1)N(Cc1ccccc1)C(=O)Cc1cccs1 (stereo not drawn),-,-,-,-,-,-,-,
O=C(O)C1C2C=CC(C2)C1C(=O)Nc1ccc2c(c1)OCCO2 (stereo not drawn),-,-,.,-,-,.,.,GRK2 CP2=-;FAM quench SP=-
SMILES,GRK2 inh,PREPL inhibitor,Pemphigus Ab inh,VLA-4 inh,GASC-1 inh,GRK2 inh confirm,Aptamer quench SP,others
O=C(NCc1ccccc1)Nc1cccn(Cc2ccccc2)c1=O,57,-,-,-,-,.,.,GRK2 CP2=-;FAM quench SP=-
COC(=O)c1cccc(N2CCCC2=O)c1,-,-,-,-,-,.,.,
CCC(C)c1ccc(NC(=S)N2CCN(C(=O)C3CCCO3)CC2)cc1 (stereo not drawn),74.0,-,-,-,-,.,.,GRK2 CP2=-;FAM quench SP=-
COC(=O)c1sc(NC(=O)COc2cccc(C)c2)nc1C,72,-,-,-,-,.,.,GRK2 CP2=-;FAM quench SP=-
COc1ccc(-c2csc(NC(=O)C3CSC4(C)CCC(=O)N34)n2)c(OC)c1 (stereo not drawn),-,-,-,-,-,.,.,
C=CCOc1ccc2ccccc2c1CNn1c(C)n[nH]c1=S,78,-,-,-,-,-,-,
Cn1cccc1/C=C1\SC(=S)N(NC(=O)c2ccccc2O)C1=O,-,-,-,-,-,.,.,
O=C(NCCC1=CCCCC1)C1CCC(=O)N(Cc2cccc(C(F)(F)F)c2)C1 (stereo not drawn),-,-,-,-,-,.,.,
Cc1ccc(S(=O)(=O)N(CC(=O)NCC2CCCO2)C2CCCCC2)cc1 (stereo not drawn),-,-,-,-,-,.,.,
O=C(Nc1ccccc1)c1ccc2nc(-c3ccco3)c(-c3ccco3)nc2c1,-,-,-,-,-,.,.,
CC1CCC(NC(=O)c2cc(S(=O)(=O)N3CCCCC3)ccc2N2CCOCC2)CC1 (stereo not drawn),-,-,-,-,-,.,.,
O=C(NCC1CC1)c1cc(-c2ccccc2)nn1CC1CC(c2cccc([N+](=O)[O-])c2)=NO1 (stereo not drawn),.,-,-,.,-,.,.,
COc1ccc(OC)c(Nc2nc(NCc3ccco3)c3ccccc3n2)c1,46.0,-,-,-,-,-,-,
COc1cc2c(cc1N)-c1ccc(N)cc1C2=O,.,.,-,.,.,.,.,
COc1cc([N+](=O)[O-])ccc1NC(=O)CSc1nnc(C)c(C)n1,-,-,-,-,-,.,.,
Cc1cc(=O)oc2cc(OCC(=O)Nc3nccs3)ccc12,57,-,-,-,-,-,-,
